PubChem BioAssay (Tox21)
“And” between values parts separate entries of the source, which are not always exact repeats. Equal values may be shown once. Results filed as inconclusive are left out. Where a call stands in place of a potency, no number is given. More than one record can exist for a structure, and the calls need not agree. The source made the active and inactive calls. Unless noted, calls come from the whole dose curve; as a rule, active = well fitted curve in the direction sought with a large enough effect in the repeat runs; inconclusive = weak or mixed curves; inactive = no such curve, though single readings can be large; an effect the other way counts as inactive or inconclusive.

Assays:
[1] = A CellTox Green Cytotoxicity Assay to monitor cytotoxicity in HepG2 cells - 8 hour (AID 1224890); note: nearly all actives have a fitted effect of over 45% in size
Summary of the method: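 Cells and non-lytic dye reagent are dispensed together (600 HepG2 cells/well) and incubated 5 h before DMSO compound transfer. Kinetic fluorescence is then recorded in the same wells during 40 h at 37 C.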

[2] = qHTS assay to identify small molecule antagonists of the androgen receptor (AR) signaling pathway using the MDA cell line in the presence of 0.5 nM R1881 - cell viability counter screen (AID 1259242); note: nearly all actives have a fitted effect of over 45% in size
Summary of the method: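 Steps: plate MDA-kb2 cells, rest 5 hr at 37C without CO2; pin in compounds in DMSO; add R1881 to 0.5 nM final; incubate 16 hr; add CellTiter-Fluor, 30 min; read fluorescence.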

[3] = target: Estrogen receptor (Homo sapiens) (UniProt P03372); experiment: qHTS assay to identify small molecule antagonists of the estrogen receptor alpha (ER-alpha) signaling pathway using the BG1 cell line in the presence of 0.1 nM 17-beta-estradiol (AID 1259244); note: nearly all actives have a fitted effect of over 50% in size; note: potency is the fitted concentration of half-maximal effect
Summary of the method: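 Antagonist mode: compounds in DMSO are pinned onto VM7Luc4E2 reporter cells, 0.1 nM final 17beta-estradiol is added, and after 22 h at 37C luciferase luminescence is measured with ONE-Glo.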

[4] = qHTS assay to identify small molecule phospholipidosis (PLD) inducers (AID 1259344; active = well fitted curve in the direction sought with a large enough effect; an effect the other way counts as inactive or inconclusive)
Summary of the method: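 Read-out is LipidTOX Red fluorescence (ex 595/em 615) imaged in HepG2 cells after 24 h compound exposure at 37 C, with Hoechst nuclear counterstain (ex 352/em 461) allowing per-cell normalisation.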

[5] = qHTS assay to identify small molecule HDAC inhibitors (AID 1259364); note: potency is the fitted concentration of half-maximal effect;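 note: wild-type HCT-116 cells with endogenous class I/II HDAC activity; nearly all actives have a fitted effect of over 45% in size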
Summary of the method: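 Cells (HCT-116, wild type) are seeded at 1,500 per well, incubated overnight, treated with compound in DMSO for 2 hr, then developed with HDAC-Glo I/II reagent for 30 min at room temperature.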

[6] = qHTS assay to identify small molecule HDAC inhibitors - cell viability counter screen (AID 1259365); note: series mostly up to about 92 µM; nearly all actives have a fitted effect of over 50% in size
Summary of the method: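 Cytotoxicity was gauged in wild-type HCT-116 cells after a brief 2hr treatment with DMSO-dissolved compounds at 37C and 5% CO2, using CellTiter-Glo luminescence developed for 30min at room temperature.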

[7] = qHTS assay to identify small molecule agonists of the sonic hedgehog signaling (Shh) pathway - cell viability counter screen (AID 1259366); note: nearly all actives have a fitted effect of over 50% in size; note: potency is the fitted concentration of half-maximal effect
Summary of the method: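 Stable Gli1-Luc NIH/3T3 clone, 2,000 cells/well. Compound exposure 24hr at 37C. Read-out: CellTiter-Fluor fluorescence.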

[8] = qHTS assay to identify small molecule antagonists of the sonic hedgehog signaling (Shh) pathway - cell viability counter screen (AID 1259367); note: nearly all actives have a fitted effect of over 55% in size; note: potency is the fitted concentration of half-maximal effect
Summary of the method: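 Fluorescence read-out (CellTiter-Fluor, 1 hr at 37C) taken after 23 hr compound treatment of 3T3 Gli1-Luc cells stimulated with conditioned medium. Cells were seeded at 2,000 per well and pre-incubated 4 hr.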

[9] = qHTS assay to identify small molecule agonists of the sonic hedgehog signaling (Shh) pathway (AID 1259368; calls by dose curve;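 note: NIH/3T3-derived 3T3Gli1-Luc cells carrying a stable Gli1-driven firefly luciferase reporter; series mostly up to about 92 µM; nearly all actives have a fitted effect of over 15% in size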)
Summary of the method: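 Cells of a mouse NIH/3T3 clone stably expressing luciferase under the Gli1 transcriptional response element are exposed to test chemicals for 24 hr at 37 C. Pathway activation is detected as a rise in luminescence.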

[10] = qHTS assay to identify small molecule antagonists of the sonic hedgehog signaling (Shh) pathway (AID 1259369; calls by dose curve; note: nearly all actives have a fitted effect of over 45% in size; note: potency is the fitted concentration of half-maximal effect)
Summary of the method: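 Cells are plated and held 4hr at 37 C, compounds (DMSO) are pinned in, conditioned medium is added to stimulate the pathway, and after 24hr luciferase reagent is added for 30min before luminescence is read.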

[11] = target: Estrogen receptor beta (Homo sapiens) (UniProt Q92731); experiment: qHTS assay to identify small molecule agonists of the estrogen receptor beta (ER-beta) signaling pathway (AID 1259377; active = well fitted activation curve with a large enough effect in the signal ratio in the repeat runs, not every such curve was filed as active; the % refers to the signal ratio)
Summary of the method: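 Measured by fluorescence intensity from a B/G FRET beta-lactamase substrate (2 h, room temperature) in ER-beta-UAS-bla HEK293T cells treated with DMSO-dissolved compounds for 16 hr at 37C and 5% CO2.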

[12] = target: Estrogen receptor beta (Homo sapiens) (UniProt Q92731); experiment: qHTS assay to identify small molecule antagonists of the estrogen receptor beta (ER-beta) signaling pathway (AID 1259378; active = well fitted inhibition curve with a large enough effect in the signal ratio in the repeat runs, not every such curve was filed as active; the % refers to the signal ratio; note: potency is the fitted concentration of half-maximal effect)
Summary of the method: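 ER-beta-UAS-bla HEK293T cells in 2% charcoal-stripped FBS medium treated with compound plus 1nM final 17-beta-estradiol for 16 hr at 37C. Beta-lactamase reporter read by FRET substrate fluorescence after 2 hours at room temperature.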

[13] = qHTS assay to identify small molecule agonists of the androgen receptor (AR) signaling pathway in the presence of an antagonist - cell viability counter screen (AID 1259379); note: nearly all actives have a fitted effect of over 25% in size; note: potency is the fitted concentration of half-maximal effect
Summary of the method: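 Cytotoxicity is assessed by CellTiter-Fluor in MDA-kb2 cells carrying an MMTV-driven luciferase reporter. Cells receive 3.0uM nilutamide plus compounds at 15 concentrations and incubate 16 hr at 37C without CO2 before fluorescence reading.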

[14] = qHTS assay to identify small molecule agonists of the estrogen receptor beta (ER-beta) signaling pathway - cell viability counter screen (AID 1259380); note: nearly all actives have a fitted effect of over 30% in size; note: potency is the fitted concentration of half-maximal effect
Summary of the method: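 Cytotoxicity is measured in parallel with the reporter screen: after 16 hr compound exposure at 37C and a 2 hr LiveBLAzer step, CellTiter-Glo is added to the same ER-beta-UAS-bla HEK293T wells and luminescence read after 30 min.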

[15] = qHTS assay to identify small molecule antagonists of the estrogen receptor beta (ER-beta) signaling pathway - cell viability counter screen (AID 1259382); note: series mostly up to about 92 µM; nearly all actives have a fitted effect of over 55% in size
Summary of the method: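 Cytotoxicity counter screen multiplexed with the beta-lactamase antagonist assay: GripTite HEK293T ER-beta-bla cells were treated 16 hr with test chemicals in the presence of 1nM 17-beta-estradiol, and viability was measured by CellTiter-Glo.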

[16] = target: Estrogen receptor (Homo sapiens) (UniProt P03372); experiment: qHTS assay to identify small molecule agonists of the estrogen receptor alpha (ER-alpha) signaling pathway in the presence of an antagonist (AID 1259383; calls by dose curve; note: nearly all actives have a fitted effect of over 15% in size; note: potency is the fitted concentration of half-maximal effect; for activation: top concentration of the series differs between compounds)
Summary of the method: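 Agonist-mode confirmation in the presence of the ER antagonist ICI-182,780 at 10.0nM final. Breast-derived VM7Luc4E2 reporter cells were exposed to compounds for 22hr, and ERE-driven luciferase was quantified by luminescence.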

[17] = target: Androgen receptor (Homo sapiens) (UniProt P10275); experiment: qHTS assay to identify small molecule antagonists of the androgen receptor (AR) signaling pathway using the MDA cell line in the presence of 0.5 nM R1881 (AID 1259243); note: nearly all actives have a fitted effect of over 50% in size; note: potency is the fitted concentration of half-maximal effect
Summary of the method: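 Stably transfected MDA-kb2 cells express luciferase from an MMTV promoter bearing both AR and GR response elements. Compounds plus 0.5 nM R1881 (final) were incubated 16 hr at 37C without CO2, then luminescence measured.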

[18] = target: Androgen receptor (Homo sapiens) (UniProt P10275); experiment: qHTS assay to identify small molecule agonists of the androgen receptor (AR) signaling pathway in the presence of an antagonist (AID 1259381; calls by dose curve; note: nearly all actives have a fitted effect of over 15% in size)
Summary of the method: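 Agonist-mode confirmation screen: human MDA-kb2 cells stably expressing luciferase under an MMTV promoter bearing AR and GR response elements, co-treated with 3.0uM nilutamide (final). Luminescence measured after 16hr compound incubation.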

[19] = qHTS assay to identify small molecule antagonists of the estrogen receptor alpha (ER-alpha) signaling pathway using the BG1 cell line in the presence of 0.1 nM 17-beta-estradiol - cell viability counter screen (AID 1259241); note: nearly all actives have a fitted effect of over 40% in size
Summary of the method: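 Viability in VM7Luc4E2 cells after 22 hr compound exposure under 0.1 nM 17beta-estradiol stimulation, by CellTiter-Fluor.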

[20] = qHTS assay to identify small molecule agonists or antagonists of the thyroid stimulating hormone receptor (TSHR) signaling pathway - wild type cell line counter screen (AID 1259384; calls by dose curve)
Summary of the method: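 Wild-type Hek293 cells, 800/well, 18 h at 37C, then compound with Ro20-1724 for 30 min RT. cAMP by HTRF (cAMP-d2/anti-cAMP cryptate), 1 h RT, fluorescence read. 15 concentrations, triplicates.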

Estrogen receptor beta (Homo sapiens), sequence (Q92731 whole entry, looked up): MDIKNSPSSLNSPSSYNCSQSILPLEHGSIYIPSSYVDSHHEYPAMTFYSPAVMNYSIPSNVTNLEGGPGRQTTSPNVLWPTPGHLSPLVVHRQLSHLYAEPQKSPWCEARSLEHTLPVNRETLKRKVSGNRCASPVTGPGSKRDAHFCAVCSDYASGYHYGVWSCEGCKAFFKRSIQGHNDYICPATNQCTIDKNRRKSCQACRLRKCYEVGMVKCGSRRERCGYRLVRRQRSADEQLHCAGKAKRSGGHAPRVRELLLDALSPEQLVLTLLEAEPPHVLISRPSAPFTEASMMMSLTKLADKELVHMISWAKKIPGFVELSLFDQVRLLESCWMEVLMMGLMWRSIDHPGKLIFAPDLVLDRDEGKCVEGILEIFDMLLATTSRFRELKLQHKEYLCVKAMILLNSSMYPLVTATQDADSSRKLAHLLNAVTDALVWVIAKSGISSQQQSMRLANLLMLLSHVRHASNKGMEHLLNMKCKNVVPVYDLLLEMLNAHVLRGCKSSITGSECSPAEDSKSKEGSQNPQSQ
Androgen receptor (Homo sapiens), sequence (P10275 whole entry, looked up): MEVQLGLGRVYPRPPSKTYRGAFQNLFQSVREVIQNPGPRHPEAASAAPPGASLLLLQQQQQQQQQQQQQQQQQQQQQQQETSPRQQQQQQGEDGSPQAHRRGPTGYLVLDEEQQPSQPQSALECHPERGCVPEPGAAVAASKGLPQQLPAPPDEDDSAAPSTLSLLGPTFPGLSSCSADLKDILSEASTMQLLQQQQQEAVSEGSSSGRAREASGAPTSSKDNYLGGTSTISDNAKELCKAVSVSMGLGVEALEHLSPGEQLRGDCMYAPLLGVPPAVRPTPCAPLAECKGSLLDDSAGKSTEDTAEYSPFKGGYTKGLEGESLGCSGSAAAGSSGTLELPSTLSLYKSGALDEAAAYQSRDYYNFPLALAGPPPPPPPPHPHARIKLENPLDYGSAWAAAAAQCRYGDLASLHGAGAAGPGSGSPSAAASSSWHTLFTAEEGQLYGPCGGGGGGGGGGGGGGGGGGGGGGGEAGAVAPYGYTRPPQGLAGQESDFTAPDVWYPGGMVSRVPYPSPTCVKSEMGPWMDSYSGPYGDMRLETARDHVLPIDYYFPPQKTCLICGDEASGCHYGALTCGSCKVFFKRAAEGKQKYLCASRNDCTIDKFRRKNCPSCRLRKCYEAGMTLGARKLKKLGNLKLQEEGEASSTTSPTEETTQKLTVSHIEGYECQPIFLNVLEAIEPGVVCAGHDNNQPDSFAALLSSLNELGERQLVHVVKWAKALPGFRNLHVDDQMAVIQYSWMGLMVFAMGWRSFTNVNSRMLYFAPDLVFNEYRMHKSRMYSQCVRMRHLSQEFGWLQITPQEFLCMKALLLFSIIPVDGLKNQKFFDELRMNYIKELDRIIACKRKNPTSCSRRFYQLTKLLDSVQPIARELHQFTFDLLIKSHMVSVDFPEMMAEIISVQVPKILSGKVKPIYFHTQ
Estrogen receptor (Homo sapiens), sequence (P03372 whole entry, looked up): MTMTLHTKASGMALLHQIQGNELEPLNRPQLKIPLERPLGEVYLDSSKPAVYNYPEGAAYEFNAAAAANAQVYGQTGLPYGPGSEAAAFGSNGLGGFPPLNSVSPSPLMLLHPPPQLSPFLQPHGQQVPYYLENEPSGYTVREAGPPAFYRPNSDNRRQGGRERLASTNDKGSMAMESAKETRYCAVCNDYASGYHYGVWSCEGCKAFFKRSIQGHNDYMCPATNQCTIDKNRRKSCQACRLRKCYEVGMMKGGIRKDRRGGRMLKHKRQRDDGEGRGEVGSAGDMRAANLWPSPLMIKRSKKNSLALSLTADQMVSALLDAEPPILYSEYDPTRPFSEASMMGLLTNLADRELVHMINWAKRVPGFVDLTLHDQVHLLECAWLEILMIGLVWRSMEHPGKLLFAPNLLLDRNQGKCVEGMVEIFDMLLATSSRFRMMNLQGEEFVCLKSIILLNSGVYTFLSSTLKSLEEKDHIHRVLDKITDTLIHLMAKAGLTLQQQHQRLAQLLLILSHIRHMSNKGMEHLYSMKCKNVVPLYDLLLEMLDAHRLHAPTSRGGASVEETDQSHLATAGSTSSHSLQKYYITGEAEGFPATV

| SMILES | Potency [1] | Potency [2] | Potency [3] | Potency [4] | Potency [5] | outcome [6] | Potency [7] | Potency [8] | outcome [9] | Potency [10] | outcome [11] | Potency [12] | Potency [13] | Potency [14] | Potency [15] | Potency [16] | Potency [17] | outcome [18] | Potency [19] | Potency [20] |
| --- | --- | --- | --- | --- | --- | --- | --- | --- | --- | --- | --- | --- | --- | --- | --- | --- | --- | --- | --- | --- |
| NC(=O)N/N=C/c1ccc([N+](=O)[O-])o1 | inactive | inactive | inactive and 64.8 µM (active) | inactive | inactive | inactive | inactive and 54.5 µM (active) | inactive and 30.6 µM (active) | inactive | inactive and 10.9 µM (active) and 29.8 µM (active) | inactive | inactive | inactive | inactive | inactive | inactive |  |  |  |  |
| Cc1cccc(Nc2cc(Cl)nc(SCC(=O)O)n2)c1C | inactive | inactive | inactive | inactive | inactive | inactive | inactive | inactive | inactive | inactive |  |  | inactive | inactive | inactive | inactive | inactive | inactive |  |  |
| N[C@@H](Cc1c[nH]c2ccc(O)cc12)C(=O)O | inactive |  | inactive | inactive | inactive | inactive | inactive | inactive | inactive | inactive |  |  | inactive | inactive | inactive | inactive |  |  | inactive |  |
| CC(C)(C)CC(C)(C)c1ccc(O)c(-n2nc3ccccc3n2)c1 | inactive |  | inactive | inactive | inactive | inactive | inactive | inactive | inactive | inactive | inactive | inactive | inactive | 27.7 µM (active) |  | inactive |  |  | inactive |  |
| C=CCOC(=O)CC(C)C | inactive | inactive | inactive |  | inactive | inactive | inactive | inactive | inactive | inactive | inactive | inactive | inactive | inactive | inactive | inactive |  |  |  | inactive |
| COc1ccc(C(=O)c2ccccc2)c(O)c1 | inactive | inactive | inactive | inactive | inactive | inactive | inactive | inactive | inactive | inactive | inactive | inactive | inactive | inactive |  | inactive | 15.1 µM (active) and 27.3 µM (active) and 21.1 µM (active) | inactive |  | inactive |
| CCCCCCCCOc1ccc(C(=O)c2ccccc2)c(O)c1 | inactive |  | inactive | inactive | inactive | inactive | inactive | inactive | inactive | inactive |  |  | inactive | inactive |  | inactive |  |  | inactive | inactive |
| NC(N)=NC(N)=NCCc1ccccc1 | inactive | inactive | 7.65 µM (active) and 5.45 µM (active) and 7.5 µM (active) | inactive | inactive | inactive | inactive | inactive | inactive | inactive | inactive | inactive | 48.3 µM (active) and 54.5 µM (active) and 26.6 µM (active) | inactive |  | inactive |  |  |  |  |
| O=C(OCc1ccccc1)c1ccccc1 | inactive |  |  | inactive | 15.4 µM (active) and 13.7 µM (active) and 10.6 µM (active) | inactive | inactive | inactive | inactive | inactive |  |  | inactive | inactive |  |  |  |  | inactive | inactive |
| CCCCOCCOCCSC#N | inactive |  |  |  | inactive | inactive | inactive | inactive | inactive | inactive | inactive | inactive | inactive | inactive | inactive |  |  |  | inactive | inactive |
| CN/C(=C\[N+](=O)[O-])NCCSCc1ccc(CN(C)C)o1 | inactive | inactive | inactive | inactive | inactive | inactive | inactive | inactive | inactive | inactive | inactive | inactive | inactive | inactive |  | inactive |  |  |  | inactive |
| CCN(CC)CCOC(=O)c1ccc(N)cc1 | inactive |  |  | inactive | inactive | inactive | inactive | inactive | inactive | inactive |  |  | inactive | inactive | inactive |  |  |  | inactive |  |
| O=C(O)Cc1cccc2ccccc12 | inactive |  |  | inactive | inactive | inactive | inactive | inactive | inactive | inactive |  |  | inactive | inactive | inactive |  |  |  | inactive |  |
| COC1=CC(=O)C[C@@H](C)[C@]12Oc1c(Cl)c(OC)cc(OC)c1C2=O | inactive |  | inactive | inactive | inactive | inactive | inactive | inactive | inactive | 4.29 µM (active) and 13.7 µM (active) | inactive | inactive | inactive | inactive |  | inactive |  |  | inactive |  |
| Nc1ccc(N=Nc2ccccc2)c(N)n1 | inactive |  | inactive | inactive | 13.8 µM (active) and 17.2 µM (active) and 10.6 µM (active) | inactive | 27.4 µM (active) and 27.3 µM (active) | 27.4 µM (active) and 24.3 µM (active) | inactive | inactive |  | 54.5 µM (active) | 48.8 µM (active) and 30.6 µM (active) and 15 µM (active) |  |  | 1.93 µM (active) and 3.76 µM (active) |  |  |  | inactive |
| O=C(O)CCCCC1CCSS1 (stereo unspecified) | inactive |  | inactive | inactive | inactive | inactive | inactive | inactive | inactive | inactive | inactive | inactive | inactive | inactive |  | inactive |  |  |  |  |
| CC(=O)OC/C=C(C)/C=C/C=C(C)/C=C/C1=C(C)CCCC1(C)C | inactive |  | inactive | inactive | inactive | inactive | inactive | inactive | inactive | 24.3 µM (active) | inactive | 54.5 µM (active) | inactive | inactive |  | inactive |  |  |  |  |
